The AC50 is the concentration at which the activity in the assay is half-maximal.

This note sets out measurements from PubChem BioAssay (EPA / NIEHS).

Each structure is given as a SMILES string. Where “and” joins values, the source holds several entries; their conditions need not be identical. Equal values may be shown once. More than one record can exist for a structure, and the calls need not agree. Calls of active or inactive are those of the source. The calls were made as follows: active = hit-call score of the fitted dose curve at least 0.9, where 1 is the maximum; inactive = score below 0.9.

Assay [1] concerns the target Transcription factor E2F1 (Homo sapiens) (UniProt Q01094). Briefly: ATG_E2F_CIS: Attagene CIS-FACTORIAL HepG2 Assay for human E2F Transcription Factor 1 (AID 2282935). The following applies: HepG2 Attagene cis-reporter, E2F reporter RNA transcripts; actives raise or lower the signal. Put shortly: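 Multiplexed cis-reporter assay: HepG2, transient transfection, 24 h dosing, mRNA quantitation by labeled RT-PCR and CE.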

Assay [2] can be described thus: ATG_E_Box_CIS: Attagene CIS-FACTORIAL HepG2 Assay for human Enhancer Box (E-box) (AID 2282936). The following applies: HepG2 E-box cis-reporter transcription, actives raise or lower the signal. The gist of the method: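 Multiplexed CIS reporter system in transiently transfected HepG2 cells measures native transcription factor activity. Reporter RNA after 24 h exposure is profiled by RT-PCR-capillary electrophoresis.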

The nature of assay [3]: ATG_M_61_CIS: Attagene CIS-FACTORIAL HepG2 Assay for M61 Transcription Factor (Internal Marker) (AID 2282937). As to conditions: HepG2 Attagene CIS-FACTORIAL M61 internal marker reporter; actives raise or lower the signal. The gist of the method: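 Fluorescence from labelled cDNA fragments, separated by capillary electrophoresis, quantifies reporter induction. HepG2 cells bearing transiently transfected cis-promoter MRTUs were incubated with test chemical for 24 h; DMSO defined baseline for gain/loss fitting.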

Assay [4] is described as follows: ATG_EGR_CIS: Attagene CIS-FACTORIAL HepG2 Assay for human Early Growth Response 1 (EGR1) (AID 2282938). As to conditions: HepG2 Attagene CIS-FACTORIAL EGR reporter mRNA; actives raise or lower the signal. The gist of the method:
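Cell-based multiplex transcription assay: HepG2 carrying transfected cis-element reporter units, 24 h chemical treatment. Fluorescence from capillary electrophoresis of RT-PCR products gives mRNA levels; fitting is bidirectional relative to DMSO.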

Assay [5] can be described thus: ATG_M_19_CIS: Attagene CIS-FACTORIAL HepG2 Assay for M19 Transcription Factor (Internal Marker) (AID 2282939). As to conditions: HepG2 Attagene CIS-FACTORIAL M19 internal marker reporter; actives raise or lower the signal. The gist of the method: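 Internal marker readout, fitted in both directions against DMSO, from HepG2 cells carrying transfected cis-element reporter constructs; RT-PCR and capillary electrophoresis of reporter mRNA after 24 h exposure.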

Assay [6] can be described thus: ATG_ERE_CIS: Attagene CIS-FACTORIAL HepG2 Assay for Estrogen Response Element (ERE) (AID 2282940). As to conditions: HepG2 ERE cis-reporter, Attagene RNA transcript; actives raise or lower the signal. The gist of the method:
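After 24 h compound treatment, RNA from transfected HepG2 cells was reverse-transcribed, reporter cDNA PCR-amplified, FAM-labelled, HpaI-cut and resolved by capillary electrophoresis. ERE-driven cis reporter transcripts reflect endogenous factors; gain or loss scored against DMSO.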

Assay [7] can be described thus: ATG_Ets_CIS: Attagene CIS-FACTORIAL HepG2 Assay for human Erythroblast Transformation Specific (ETS) (AID 2282941). The following applies: HepG2 ETS cis-reporter transcription, actives raise or lower the signal. The gist of the method:
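HepG2 cells transiently transfected with cis-promoter reporter transcription units were dosed for 24 h; reporter mRNA was measured by RT-PCR, 6-FAM primer extension, HpaI digestion and capillary electrophoresis, with bidirectional fitting against DMSO baseline.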

For assay [8], the target named is Hepatocyte nuclear factor 3-beta (Homo sapiens) (UniProt Q9Y261). Description: ATG_FoxA2_CIS: Attagene CIS-FACTORIAL HepG2 Assay for human Forkhead box A2 (FOXA2) (AID 2282942). As to conditions: HepG2 cis-reporter transcription factor activity, 24 h; actives raise or lower the signal. Put shortly:
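In transiently transfected human HepG2 cells, promoter-driven reporter mRNA levels after 24 h chemical exposure are determined via RT-PCR with capillary electrophoresis. DMSO serves as baseline for bidirectional fitting.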

A short description of assay [9]: ATG_FoxO_CIS: Attagene CIS-FACTORIAL HepG2 Assay for human Forkhead box O (FoxO) (AID 2282943). The following applies: HepG2 Attagene cis-reporter, FoxO element, mRNA; actives raise or lower the signal. The gist of the method: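 HepG2 cells transiently transfected with cis-promoter-driven multiple reporter transcription units; 24 h after chemical dosing, reporter mRNA quantified by RT-PCR, fluorescent primer extension, HpaI digestion and capillary electrophoresis. Bidirectional fitting versus DMSO baseline.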

The nature of assay [10]: ATG_GATA_CIS: Attagene CIS-FACTORIAL HepG2 Assay for human GATA Binding Protein (AID 2282944). As to conditions: HepG2 GATA cis-element reporter, Attagene multiplex mRNA; actives raise or lower the signal. The gist of the method:
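Reporter transcripts from a GATA cis-regulated unit, among multiplexed reporters in transfected HepG2 cells, were measured by RT-PCR with capillary electrophoresis after 24 h dosing. Induction or loss scored relative to DMSO.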

Transcription factor E2F1 (Homo sapiens), sequence (Q01094 whole entry, looked up): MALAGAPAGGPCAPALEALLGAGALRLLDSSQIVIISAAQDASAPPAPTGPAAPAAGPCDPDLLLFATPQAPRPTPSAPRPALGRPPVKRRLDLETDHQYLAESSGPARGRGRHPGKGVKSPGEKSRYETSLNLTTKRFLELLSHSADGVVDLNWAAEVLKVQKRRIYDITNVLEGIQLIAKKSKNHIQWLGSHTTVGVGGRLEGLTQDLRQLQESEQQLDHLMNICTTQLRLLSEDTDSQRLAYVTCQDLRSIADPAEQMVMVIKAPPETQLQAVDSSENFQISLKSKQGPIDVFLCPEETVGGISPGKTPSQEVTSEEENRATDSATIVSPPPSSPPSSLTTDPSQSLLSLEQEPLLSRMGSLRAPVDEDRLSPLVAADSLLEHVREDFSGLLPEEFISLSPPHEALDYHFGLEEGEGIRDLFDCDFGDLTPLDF
Hepatocyte nuclear factor 3-beta (Homo sapiens), sequence (Q9Y261 whole entry, looked up): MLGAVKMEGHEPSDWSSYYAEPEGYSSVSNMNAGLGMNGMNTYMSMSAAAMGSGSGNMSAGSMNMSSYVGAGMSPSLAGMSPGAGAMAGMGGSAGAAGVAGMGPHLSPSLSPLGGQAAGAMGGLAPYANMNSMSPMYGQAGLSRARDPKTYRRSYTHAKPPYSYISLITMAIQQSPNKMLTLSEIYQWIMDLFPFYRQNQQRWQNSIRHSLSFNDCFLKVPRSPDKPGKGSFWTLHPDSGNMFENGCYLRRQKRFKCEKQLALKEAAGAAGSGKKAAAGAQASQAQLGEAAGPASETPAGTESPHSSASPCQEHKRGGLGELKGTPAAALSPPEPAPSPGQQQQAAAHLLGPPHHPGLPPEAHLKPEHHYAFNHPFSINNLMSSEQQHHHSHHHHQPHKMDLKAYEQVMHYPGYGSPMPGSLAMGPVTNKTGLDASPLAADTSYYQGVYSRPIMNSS

For the compound `C=CCC1=C(C)C(OC(=O)C2C(C=C(C)C)C2(C)C)CC1=O` (stereo unspecified), the AC50 in assay [1] was 132 µM (active); in [2], 46.9 µM (active); in assay [4], 33.4 µM (active) [middle of 5 runs]; in assay [5] it was 161 µM (active); in assay [6], 35 µM (active) and 26.7 µM (active) and 12.7 µM (active); in assay [7], 163 µM (active). Besides, the AC50 in [8] was 83.3 µM (active) and 125 µM (active) and 50 µM (active); in assay [9] it was 152 µM (active). Besides, the result in assay [1], in assay [2], in [3], in [4], in [5] and in assay [6] was inactive. For the same compound, the result in [7], in [8] and in [9] was inactive.

As to `C=CCC1=C(C)[C@@H](OC(=O)[C@@H]2[C@@H](C=C(C)C)C2(C)C)CC1=O`, the outcome in [1], in assay [2], in [4], in assay [5], in assay [6] and in [7] was inactive. Also, the outcome in assay [8] and in [9] was inactive.

Regarding `Cc1ccc(-c2c(Cl)nc(C#N)n2S(=O)(=O)N(C)C)cc1`, the outcome in assay [1], in [2], in [4], in assay [5], in assay [6] and in assay [7] was inactive. In addition, the call in assay [8] and in assay [9] was inactive.

Regarding `COC(=O)C=C(C)OP(=O)(OC)OC`, the compound was called inactive in assay [1], in [2], in assay [4], in [5], in assay [6] and in assay [7]. For the same compound, the compound was called inactive in assay [8], in assay [9] and in assay [10].

On to `O=C(Nc1ccccc1)Nc1ccnc(Cl)c1`, for which the result in assay [1], in [2], in assay [5], in assay [6], in assay [7] and in assay [8] was inactive. In assay [10], the outcome was inactive. Also, the AC50 in assay [4] is 50 µM (active); in assay [9], 13 µM (active).

Take `CC(C)Oc1cc(-n2nc(C(C)(C)C)oc2=O)c(Cl)cc1Cl`: the outcome in [1], in [2], in assay [4], in assay [5], in [7] and in assay [8] was inactive. For the same compound, in [9], the result was inactive. The AC50 in assay [6] was 12.8 µM (active).

For `N#Cc1cc(Br)c(O)c(Br)c1`, the compound was classed as inactive in assay [1], in assay [2], in assay [4], in assay [5], in assay [7] and in assay [8]. Also, the result in assay [9] and in assay [10] was inactive. Moreover, the AC50 in assay [6] is 6.61 µM (active).

Consider `CCc1nn(C)c(C(=O)NCc2ccc(C(C)(C)C)cc2)c1Cl`, for which the outcome in assay [1], in assay [2], in assay [4], in assay [5], in [6] and in [7] was inactive. The call in [8], in [9] and in assay [10] was inactive.

For `CCCCNC(=O)n1c(NC(=O)OC)nc2ccccc21`, the result in assay [1], in assay [2], in assay [4], in [5], in [6] and in assay [7] was inactive. Besides, the compound was classed as inactive in [8] and in assay [9].

As for `COC(=O)c1ccccc1C(=O)OC`, the compound was called inactive in assay [1], in assay [2], in assay [4], in assay [5], in [6] and in assay [7]. Also, the call in assay [8] and in assay [9] was inactive.

On to `COP(=S)(OC)Oc1nc(Cl)c(Cl)cc1Cl`, for which the outcome in assay [1], in assay [2], in assay [4], in assay [5], in assay [7] and in [8] was inactive. In addition, the call in [9] was inactive. Besides, the AC50 in assay [6] is 33.5 µM (active).

In the case of `Cc1cc(Cl)ccc1OCC(=O)O`, the outcome in [1], in assay [2], in assay [4], in [5], in assay [6] and in assay [7] was inactive. For the same compound, the call in [8] and in [9] was inactive.

As to `COC(=O)N(OC)c1ccccc1COc1ccn(-c2ccc(Cl)cc2)n1`, the compound was called inactive in assay [1], in assay [2], in [4], in assay [5], in assay [6] and in assay [8]. For the same compound, the compound was called inactive in [9]. The AC50 in [7] was 1.47 µM (active).

For `COc1nc(C)nc(NC(=O)NS(=O)(=O)c2ccccc2Cl)n1`, the outcome in [1], in assay [2], in assay [4], in assay [5], in [6] and in [7] was inactive. The compound was classed as inactive in assay [8] and in [9].

`CCOc1cc(Oc2ccc(C(F)(F)F)cc2Cl)ccc1[N+](=O)[O-]`: the outcome in [1], in [2], in assay [4], in assay [5], in assay [7] and in [8] was inactive. Moreover, in [9], the compound was called inactive. In addition, in assay [6], the AC50 is 13.1 µM (active).

On to `CON(C)C(=O)Nc1ccc(Cl)c(Cl)c1`, for which the result in [1], in [2], in [4], in [5], in [6] and in [7] was inactive. The compound was classed as inactive in assay [8] and in assay [9].

`CCNc1nc(Cl)nc(NCC)n1`: the compound was called inactive in assay [1], in assay [2], in assay [4], in [5], in [6] and in assay [7]. The call in [8] and in [9] was inactive.

`CS/C(C)=N/OC(=O)N(C)SN(C)C(=O)O/N=C(\C)SC`: the compound was called inactive in [1], in assay [2], in assay [4], in [5], in assay [6] and in [7]. Further, the outcome in [8] and in assay [9] was inactive.

Consider `CCCCC(CC)COC(=O)c1ccccc1C(=O)OCC(CC)CCCC` (stereo unspecified), for which the compound was called inactive in assay [1], in [2], in assay [4], in assay [5], in [6] and in assay [7]. For the same compound, the outcome in [8], in assay [9] and in assay [10] was inactive.

Take `COC(=O)C(C)Oc1ccc(Oc2ccc(Cl)cc2Cl)cc1` (stereo unspecified): the outcome in assay [1], in assay [2], in [4], in [5], in [7] and in assay [8] was inactive. Besides, the compound was classed as inactive in [9].

Consider `Fc1ccc(Oc2ccnc3cc(Cl)cc(Cl)c23)cc1`, for which the compound was called inactive in assay [1], in assay [4], in [5], in assay [6], in assay [7] and in assay [8]. The compound was classed as inactive in assay [9] and in assay [10]. Further, in assay [2], the AC50 was 5.95 µM (active).

As for `CN(C)C(=S)SSC(=S)N(C)C`, the result in assay [1], in assay [2], in assay [4], in [5], in assay [6] and in assay [7] was inactive. Also, the outcome in assay [8], in assay [9] and in assay [10] was inactive.

Turning to `COc1cnc(OC)n2nc(NS(=O)(=O)c3c(OCC(F)F)cccc3C(F)(F)F)nc12`, the compound was classed as inactive in assay [1], in [2], in [4], in [5], in assay [6] and in [7]. The outcome in assay [8] and in assay [9] was inactive.

With `CC(Oc1ccc(Cl)cc1Cl)C(=O)O` (stereo unspecified), the result in assay [1], in assay [2], in [4], in assay [5], in assay [6] and in [7] was inactive. The result in assay [8] and in assay [9] was inactive.

For the compound `CCON=C(CC)C1=C(O)CC(c2c(C)cc(C)cc2C)CC1=O` (stereo unspecified), the compound was called inactive in [1], in assay [2], in assay [4], in assay [5], in assay [6] and in [7]. Further, the result in assay [8] and in assay [9] was inactive.

In the case of `Cc1c(F)c(F)c(COC(=O)C2C(/C=C(\Cl)C(F)(F)F)C2(C)C)c(F)c1F` (stereo unspecified), the call in assay [1], in assay [2], in [4], in [5], in assay [6] and in [7] was inactive. Besides, the compound was classed as inactive in assay [8] and in [9].

In the case of `CCOP(=S)(OCC)SCn1c(=O)oc2cc(Cl)ccc21`, the compound was classed as inactive in assay [1], in [2], in assay [4], in assay [5], in assay [6] and in [8]. The compound was classed as inactive in [9] and in [10]. In addition, the AC50 in assay [7] was 50 µM (active).

Take `COc1nc(C)nc(NC(=O)NS(=O)(=O)c2ccccc2CCC(F)(F)F)n1`: the compound was called inactive in assay [1], in assay [2], in assay [4], in [5], in [6] and in assay [7]. In addition, the outcome in assay [8], in [9] and in [10] was inactive.
